Bioassay records (PubChem BioAssay)
The list is not random: actives were taken first. Their share in the collection is about 5.6%.
RORg inh: blocks mouse ROR gamma transcriptional activity; P51450; Drosophila S2 Gal4-RORgamma UAS-luciferase reporter, 20 h; Potency, µM (titrated, usually from 53.6 µM), without a hit: top-dose activity change, negative = inhibition, hits mostly inhibitors; 310,000 tested, 5.4% active; AID 2551; note: potency is the fitted concentration of half-maximal effect; nearly all actives have a fitted effect of over 60% in size
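Compounds are pin-transferred onto Drosophila Schneider cells expressing a copper-inducible Gal4–ROR gamma transactivation domain fusion. After 1 hr, copper sulfate is added to 700 uM final; luciferase is read 20 hr later.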
PKM2 activator: increases activity of human pyruvate kinase M2. purified PKM2, Kinase-Glo ATP luminescence, activation; response scale: 0% is enzyme alone, no compound. 260,000 tested, 0.34% active. Potency, µM (series often up to 57.5 µM), without a hit: at the highest dose activation, most hits filed as activators; note: potency is the fitted concentration of half-maximal effect; nearly all actives have a fitted effect of over 55% in size
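Purified hPK-M2 (>95% pure) converted ADP (0.1 mM final) to ATP with 0.5 mM PEP in 50 mM imidazole pH7.2, KCl, MgCl2, Tween 20, BSA; 1 h at room temperature. ATP detected by Kinase-Glo luminescence.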
Gal4-VP16 FLuc: counter-screen for ROR gamma inhibitors: Gal4-VP16 reporter. Drosophila S2 Gal4-VP16 UAS-luciferase, luminescence, 20 h. 310,000 tested, 3.5% active. Potency, µM (series often up to 53.6 µM), inactives show at the top dose activity, negative = inhibition, actives largely listed as inhibitors;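 note: Gal4-VP16 expression switched on by copper sulfate through the metallothionein promoter; potency is the fitted concentration of half-maximal effect; nearly all actives have a fitted effect of over 50% in size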
Six1-Eya2 inh: inhibitors of human Six1/Eya2 interaction. 360,000 tested, 0.56% active. AlphaScreen GST-Six1/His-Eya2 binding, biochemical; active compounds read low. activity change, % (concentration not given with the values). Q15475+O00167; in the data active = activity change below about -65%; inconclusive = mostly about -30% to -63%
Target sequence (O00167 whole entry, looked up): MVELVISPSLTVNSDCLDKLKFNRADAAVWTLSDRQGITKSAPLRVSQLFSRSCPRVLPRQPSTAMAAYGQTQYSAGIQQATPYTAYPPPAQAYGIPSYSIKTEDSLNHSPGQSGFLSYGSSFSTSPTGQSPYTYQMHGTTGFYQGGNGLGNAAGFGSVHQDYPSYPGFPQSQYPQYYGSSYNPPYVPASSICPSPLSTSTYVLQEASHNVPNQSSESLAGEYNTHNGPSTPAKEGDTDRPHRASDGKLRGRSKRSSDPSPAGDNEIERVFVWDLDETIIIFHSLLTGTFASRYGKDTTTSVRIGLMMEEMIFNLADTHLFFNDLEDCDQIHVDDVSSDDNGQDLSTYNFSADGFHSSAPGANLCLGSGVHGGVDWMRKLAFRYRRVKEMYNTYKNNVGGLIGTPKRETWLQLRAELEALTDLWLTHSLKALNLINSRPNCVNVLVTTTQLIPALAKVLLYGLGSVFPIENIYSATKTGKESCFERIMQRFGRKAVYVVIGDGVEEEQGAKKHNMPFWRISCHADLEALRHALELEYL
Target sequence (Q15475 whole entry, looked up): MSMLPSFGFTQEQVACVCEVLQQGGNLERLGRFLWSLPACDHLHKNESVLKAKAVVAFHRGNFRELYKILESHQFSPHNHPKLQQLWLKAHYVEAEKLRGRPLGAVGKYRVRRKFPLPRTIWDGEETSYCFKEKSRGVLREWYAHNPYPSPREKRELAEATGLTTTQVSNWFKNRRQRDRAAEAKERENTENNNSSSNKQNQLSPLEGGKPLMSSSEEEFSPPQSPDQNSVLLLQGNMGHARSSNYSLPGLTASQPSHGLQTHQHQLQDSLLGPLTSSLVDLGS
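Homogeneous AlphaScreen proximity assay pairing GST-Six1 with His-tagged Eya2 (added as 5X mix: 250 nM and 500 nM) in 50 mM Tris pH 8.0, 300 mM NaCl, 1 mM TCEP. Glutathione donor and nickel acceptor beads; 1 h, 37 °C, dark.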
CtBP-E1A inh: inhibitors of CtBP/E1A interaction. AlphaScreen GST-E1A/His-CtBP binding, 1536-well; active compounds read low. activity change, % (test concentration not listed). 340,000 tested, 0.49% active. AID 651724; in the data active = activity change below about -65%; inconclusive = mostly about -30% to -63%
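Protein mix (5X: 125 nM each GST-E1A, His-CtBP) was incubated with pinned compound 2 h at 37 deg C in dark, in 50 mM Tris pH 8.0 buffer with 300 mM NaCl. Glutathione donor and nickel acceptor beads followed; AlphaScreen signal read after 1 h.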
Numbers without * were called inactive; ? = inconclusive; nt = not tested or not shown; [ ] = remark or other dose. Unless noted, calls come from the whole dose curve; as a rule, active = well fitted curve in the direction sought with a large enough effect; inconclusive = small, poorly fitted or top-dose-only effect, or another doubt; inactive = no such curve, though single readings can be large; an effect the other way counts as inactive or inconclusive. % is set by controls: 0 for no effect and ±100 for the full control effect.

SMILES | RORg inh | PKM2 activator | Gal4-VP16 FLuc | Six1-Eya2 inh | CtBP-E1A inh
Cc1ccsc1/C=N/NC(=O)c1cccs1 | 10µM* | -3% | 13µM* | -17 | 1
COc1ccc(C(=O)C(O)C(c2ccc(C)cc2)N2CCOCC2)cc1OC (stereo not drawn) | 16% | nt | -10% | 3 | 5
COc1cc([N+](=O)[O-])ccc1NC(=O)CSc1nccn1C | 2% | 13µM* | -17% | 1 | -1
CCOc1ccc2nc(NC(=S)NCc3ccccc3)sc2c1 | 2.2µM* | 3% | 2.8µM* | -5 | -9
CCc1ccc(-c2ccc(SCC(=O)NC3CCCC3)nn2)cc1 | nt | nt | nt | 4 | 3
COc1cccc2sc(Nc3nnc(-c4ccccc4Cl)o3)nc12 | 2µM* | ? | 2.5µM* | -1 | -3
COC1=C(Nc2ccccc2)C(=O)c2ccccc2C1=O | 8% | -1% | -2% | -83* | -67*
Cc1c(/C=N\NC(=O)c2csc3ccccc23)cnn1C | ? | 3% | 6% | -1 | -2
CC(=O)Nc1nnc(-c2ccc(Cl)s2)o1 | 3.5µM* | 0% | 5.6µM* | -2 | -26
Cc1ccc(NC(=O)c2ccc(Cl)c(N3C(=O)C=CC3=O)c2)cc1 | 7.9µM* | 20µM* | 3.2µM* | 2 | -7
O=C(O)c1cc(-c2cccnc2)nc2ccccc12 | 6% | 1% | -4% | 2 | 3
Cc1ccc(NC(=S)N(Cc2ccccc2)Cc2cccs2)c(C)c1 | 7.1µM* | -2% | ? | 17 | -4
COc1ccccc1CNC(=O)c1cc(-c2ccccc2)n(Cc2cc(C)no2)n1 | nt | nt | nt | 2 | -18
CCN(C(=O)COC(=O)CNC(=O)c1ccc(C)s1)c1ccccc1 | 2% | 4% | 17% | -2 | 2
O=C(Nc1nc(-c2ccccn2)cs1)c1ncc(Cl)c(Cl)c1Cl | 6.3µM* | -2% | 10µM* | ? | -74*
CC(=O)Nc1nc2ccccc2n1Cc1ccc(Cl)cc1 | 1.1µM* | -12% | 1.6µM* | 2 | 3
CCN1CCN(C2=C(NS(=O)(=O)c3ccc(C)cc3)C(=O)c3ccccc3C2=O)CC1 | ? | nt | -18% | -18 | -16
O=C(O)C1C2CCC1C(O)C2 (stereo not drawn) | nt | nt | nt | 32 | -1
CCc1ccc(N2CC(C(=O)Nc3nc4ccc(S(C)(=O)=O)cc4s3)CC2=O)cc1 (stereo not drawn) | 11% | nt | -4% | 9 | 2
COCCN1C(=O)/C(=C/c2cc3c(cc2Br)OCO3)NC1=S | 11µM* | -2% | ? | 4 | nt
CCCC/C=C/C(NC(=O)c1ccco1)c1ccccc1 (stereo not drawn) | 24% | 0% | 11% | nt | nt
O/N=C\c1ccc2noc(-c3ccc(Cl)cc3)c2c1 | -13% | nt | -5% | 1 | nt
N#CC1=C(N)Nc2nc3ccccc3n2C1c1ccc(Cl)cc1 (stereo not drawn) | ? | 1% | -7% | 4 | 5
O=C(NNc1c2ccccc2nc2ccccc12)c1ccc(Cl)cc1 | 12% | nt | -19% | -17 | -13
NC(=S)NN=Cc1nccc2c(N)cccc12 | nt | nt | nt | -93* | -88*
SMILES | RORg inh | PKM2 activator | Gal4-VP16 FLuc | Six1-Eya2 inh | CtBP-E1A inh
O=C(N/C(=C/c1cccnc1)C(=O)N1CCCCCC1)c1cccc(Br)c1 | 10µM* | 10% | ? | -7 | -1
Cc1[nH]n2c(=O)c3c(nc2c1-c1ccccc1)CCCC3 | 11µM* | -1% | ? | -13 | -8
CN(C)c1oc(/C=C/c2cccs2)nc1S(=O)(=O)c1ccccc1 | ? | nt | 8% | 8 | 0
CCn1c(NC(C)=O)nc2ccccc21 | ? | 2% | ? | 0 | 4
Cc1ccc(S(=O)(=O)NC(=S)NC2CCCCC2)cc1 | 3.2µM* | 2% | 14µM* | 20 | 15
Cc1ccccc1NC1=C/C(=N\S(=O)(=O)c2cccs2)c2ccccc2C1=O | 4µM* | 2% | 5.6µM* | -84* | -85*
Cc1ccc(/C=N/NC(=O)c2cccnc2)o1 | -27% | 8% | -10% | -3 | -1
COc1cccc(N/C(N)=N/c2nc(CSc3ccccn3)cc(=O)[nH]2)c1 | 28% | 3% | ? | nt | nt
O=S(=O)(NCCOc1ccccc1F)c1cccc(Br)c1 | nt | nt | nt | 7 | 3
COc1cc2[nH]c(=S)n(C3CC3)c(=O)c2cc1OC | 3.5µM* | ? | 18µM* | -16 | -5
Cc1ccc(C)c(S(=O)(=O)N/N=C2/CCCc3ccccc32)c1 | 5% | 2% | 13% | -2 | 5
CCOC(=O)c1[nH]c2ccc(Cl)cc2c1NC(=O)/C=C/c1ccc2c(c1)OCO2 | ? | 4% | 4.5µM* | 3 | 19
CCc1ccccc1NC(=S)N1N=CCC1c1ccccc1 (stereo not drawn) | 3.2µM* | -2% | 7.9µM* | 1 | 9
O=C(NCCCO)/C(=C\c1ccco1)NC(=O)c1ccco1 | -26% | -11%[11.5 µM] | -3% | 1 | nt
COc1ccccc1C(NC(C)=O)c1cc(Cl)c2cccnc2c1O (stereo not drawn) | 2.2µM* | nt | 2.8µM* | ? | ?
COCCNC(=S)N/N=C(\C)c1ccc(Cl)c(Cl)c1 | 2.8µM* | 6% | 4.5µM* | -11 | -8
NC(=O)NCCC1=CCCCC1 | 0% | 1% | 7% | 1 | 9
NC(=S)c1cnn2c(-c3cccc(C(F)(F)F)c3)ccnc12 | 4µM* | nt | 10µM* | 1 | -5
CS(=O)(=O)c1ccccc1C(=O)Nc1cccc(-c2nc3ccccc3o2)c1 | 2% | 1%[0.46 µM] | 1% | -5 | nt
COc1ccc(CC(=O)N/N=C(/C)c2ccco2)cc1 | 5% | -3% | 0% | 0 | 5
CCC(C)NC(=O)c1c(N)n(/N=C/c2ccccn2)c2nc3ccccc3nc12 (stereo not drawn) | 18µM* | 6% | 3% | -6 | 2
COc1ccc(CN2CCNC(=O)C2CC(=O)N(C)Cc2nc(C)cs2)c(OC)c1 (stereo not drawn) | nt | -1% | nt | 8 | 0
Cc1ccccc1C(=O)NC(=S)NCC1CCCO1 (stereo not drawn) | 14µM* | 1% | ? | -8 | -2
Cc1c(O)ccc(/C=N/Nc2ncccc2[N+](=O)[O-])c1O | 10µM* | -5% | ? | ? | ?
O=C(Oc1c(Cl)cc(Cl)c2cccnc12)c1cccs1 | 0.63µM* | 3% | 1µM* | -67* | -82*
